# Screens (PubChem BioAssay)
# In the library only some 4.2% were active in any assay of this set; here they are far more common.
# ClpP mod: qHTS Assay for Activators of ClpP. AID 651965, 2013. purified B. subtilis ClpP, FRET peptide cleavage, 20 min. Potency, µM (highest dose often 57.5 µM), for inactives: at the highest dose activity change, negative = active. 1.9% of 340,000 active. ATP-dependent Clp protease proteolytic subunit (Bacillus subtilis (strain 168)), P80244; active means well fitted falling curve with a large enough effect; inconclusive means small, poorly fitted or top-dose-only effect; inactive means no such curve, though single readings can be large or run the other way; further: potency means the concentration at half of the fitted maximal effect; the source files actives as falling curves though it sought activators and does not explain the sign; nearly all actives have a fitted effect of over 65% in size
#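 Purified B. subtilis ClpP, 10 microg/mL final in Tris/HCl pH8 with KCl, BSA, glycerol and Tween-20, cleaved an Abz/nitrotyrosine-quenched decapeptide. Fluorescence (ex 320, em 430) was read at 0 and 20 min at room temperature. Delta was normalized to 5.8 microM ADEP and DMSO/no-enzyme controls.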
# uPA generation: blocks generation of uPA at the cell surface; 0.31% of 330,000 active; Potency, µM (doses to about 38.3 µM), for inactives: top-dose activity change, negative = inhibition, actives largely listed as inhibitors; cell surface uPA generation assay, qHTS; active means well fitted inhibition curve with a large enough effect; inconclusive means small, poorly fitted or top-dose-only effect; inactive means no such curve, though single readings can be large or run the other way; tested in mouse RAW 264.7 cells; further: potency means the concentration at half of the fitted maximal effect; on the % scale 0 is the no-effect control and ±100 the full control effect; nearly all actives have a fitted effect of over 55% in size
# Sfp PPTase inh: Sfp phosphopantetheinyl transferase inhibition; Q9F4F7; Biochemical Sfp PPTase activity, qHTS; Potency, µM, without a hit: largest response in the series, negative = inhibition, most hits filed as inhibitors; 3.5% of 310,000 active;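 further: the enzyme is Sfp with the accession as filed and its product quenches rhodamine fluorescence; potency means the concentration at half of the fitted maximal effect; 0% = enzyme reaction without inhibitor and -100% = no enzyme wells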
#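 Fluorescence-quenching assay: 15 nM Sfp-PPTase preincubated 15 min at room temperature with compound, then 5 uM rhodamine-CoA and 12.5 uM BHQ-2-labelled YbbR peptide added. Fluorescence (ex 525/em 598 nm) read at start and after 30 min; difference gives rate.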
# TCR activator: activators of T cell receptors. primary human leukocytes, anti-CD3, IL-2 HTRF, 48 h. Potency, µM (series often up to 9.22 µM), inactives show at the top dose activation of IL-2 secretion, actives largely listed as activators. 330,000 tested, under 10 active. AID 504894; further: % of control where 0% means no effect
#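 Primary human leukocytes were stimulated with a-CD3 beads plus compounds for 48 hr without co-stimulation; secreted IL-2 was quantified by HTRF using a-IL-2-K (europium cryptate) and a-IL-2-d2, excited at 320nm with acceptor emission read at 665nm.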
# Starred values were filed as active, the others as inactive; ? = inconclusive; . = no result shown; ! = not confirmed by another sample; [ ] = dose if it differs, or a comment. Unless noted, the call rests on the fitted dose curve; in most records, active means well fitted curve in the direction sought with a large enough effect; inconclusive means small, poorly fitted or top-dose-only effect, or another doubt; inactive means no such curve, though single readings can be large; an effect the other way counts as inactive or inconclusive.
SMILES,ClpP mod,uPA generation,Sfp PPTase inh,TCR activator
CC1CCC/C(=C\Nc2ccc(C(=O)O)c(O)c2)C1=O (centres undefined),.,3.3%,50.1µM*,8.4%
N#Cc1nc(-c2ccc(OCc3ccc(Cl)cc3)cc2)oc1N1CCC(C(N)=O)CC1,5.01µM*!,7.9%,-5.9%,1.7%
CCOC(=O)c1sc(=S)n(-c2ccc(F)c(F)c2)c1N,0.9%,.,22.4µM*,3.7%
CN(C)CCNC(=O)c1cccc2c(-c3ccc(F)c(F)c3)coc12,-6.0%,.,.,.
NC(=O)CN1C(=O)C2(SCC(=O)N2c2cccc(F)c2)c2ccccc21 (centres undefined),0.0%,.,.,.
COc1ccc(C(=O)c2cc(C(C)=O)c(Nc3ccccc3)s2)cc1,-26.4%,-7.0%,50.1µM*,1.3%[46.1 µM]
O=C(O)c1ccc(Nc2cc(Cl)c3nonc3c2[N+](=O)[O-])cc1,.,2.0%,35.5µM*,6.7%
FC(F)Oc1ccc(NC(=S)NCc2ccccc2)cc1,-3.2%,1.8%,11.4%,9.0%[46.1 µM]
CN(C)c1ccc(-c2nn3c(-c4ccccc4Cl)nnc3s2)cc1,15.8µM*,-6.9%,-12.6%,0.2%
c1ccc2c(NCCN3CCOCC3)nc(-c3ccoc3)nc2c1,.,.,0.2%,.
CCOc1ccc(C(=O)Nc2cc3c(cc2N2CCCC2)n(C)c(=O)c(=O)n3C)cc1OCC,28.2µM*,.,.,.
CCOC(=O)c1sc(=S)n(-c2ccc(Cl)cc2)c1SC,-1.1%,1.3%,-11.3%,3.5%
COCCNC(=S)Nc1ccc(N2CCCCC2)cc1,-2.2%,4.3%,12.6µM*,-2.1%
CCSc1ncc(/C=N/Nc2ccc(Cl)cc2)n1C,-16.0%,18.1%,28.2µM*,0.5%
CCN(C(=O)c1cnc(OC)cc1C(F)(F)F)c1ccc(Cl)cc1Cl,-2.0%,11.5%,5.7%,6.8%
Cc1cc(=O)oc2cc(OCc3nnc(-c4ccccc4Br)o3)ccc12,28.2µM*,-1.8%,-14.2%,-7.8%
Cc1ccc(C(=O)O)cc1-c1ccc(/C=C2\SC(=O)N(CC(=O)Nc3ccccc3)C2=O)o1,.,-1.1%,17.8µM*,-0.7%
CC1CCN(c2ccc(NC(=O)c3ccc([N+](=O)[O-])o3)cc2)CC1,5.1%,3.16µM*,.,-0.9%
S=c1nc(-c2ccccc2)n(Cc2ccco2)c2c1CCCC2,.,.,-20.6%,.
COc1ccccc1CNC(=O)c1ccc2c(c1)CCN2S(=O)(=O)c1ccc(Cl)cc1,2.0%,.,.,.
O=C(Nc1ccc2oc(-c3ccccc3)nc2c1)C1CCCO1 (centres undefined),-1.2%,-2.8%,19.3%,1.9%[46.1 µM]
CCOC(=O)CCCSc1nnc(CCCCCN2C(=O)c3cccc4cccc(c34)C2=O)o1,28.2µM*,3.6%,6.0%,-2.4%[46.1 µM]
CCOC(=O)N1CCN(C(=O)CN(c2cccc(Cl)c2)S(=O)(=O)c2ccccc2)CC1,-3.0%,.,.,.
O=S1(=O)CCN2C=C(Br)C=C(Br)C2=N1,25.1µM*,.,9.8%,.
C=CC[C@@H](CC(=O)N[C@@H](CO)Cc1ccccc1)C(=O)N[C@@H](COC(=O)[C@H](CC=C)CC(=O)OC(C)(C)C)Cc1c[nH]c2ccccc12,3.0%,-17.0%,.,5.0%
SMILES,ClpP mod,uPA generation,Sfp PPTase inh,TCR activator
COc1ccc(OC)c2c1C(=O)C(Cl)=C(Cl)C2=O,-0.3%,?,0.501µM*,11.7%
Cc1ccsc1/C=N/NC(=O)c1ccccn1,-9.4%,-7.2%,56.2µM*,-1.4%[46.1 µM]
CC(C)(C)c1ccc(OC(=O)Nc2ccc(O)c(C(=O)O)c2)cc1,3.3%,-28.4%,50.1µM*,0.0%
CCC(=O)N(CCc1ccccc1)Cc1cc2cc(OC)ccc2[nH]c1=O,3.6%,-1.5%,26.2%,-0.9%
CCn1c(=O)cc(OCC(=O)NCCc2cccc(C)c2)c2ccccc21,.,1.2%,79.4µM*,-7.8%
S=c1[nH]ncn1/N=C/c1ccccn1,-4.5%,1.2%,15.8µM*,-4.5%
C/C(CC1CC(COCC(C)C)OC1=O)=N\NC(N)=S (centres undefined),-1.2%,-3.8%,50.1µM*,5.7%[46.1 µM]
O=C1Nc2ccc(Cl)cc2C12Nc1ccccc1-c1nnc(SCc3ccccc3F)nc1O2 (centres undefined),53.4%,2.6%,-23.1%,4.6%[46.1 µM]
CCOc1cc(/C=N/NC(=O)c2ccc(-c3csc(Nc4ccc(C)cc4)n3)cc2)ccc1OCC(=O)O,.,17.0%,?,3.7%
COC(=O)c1cc2oc3ccccc3c2n1Cc1ccccc1Cl,4.3%,.,.,.
Cc1ccc(C2C(C#N)=C(N)SC(N)=C2C#N)o1,.,.,12.6µM*,.
CC(=O)N1CCN(c2nc(-c3ccco3)c3c(c2C#N)CC(C)(C)SC3)CC1,?,-2.6%,44.7µM*,1.0%
CCOC(=O)c1cc2c(=O)n3ccccc3nc2n(Cc2ccccc2)c1=N,15.8µM*,4.9%,14.6%,-0.4%
Cc1ccc2occ(/C=N/NC(=O)c3ccccc3O)c(=O)c2c1,3.9%,2.6%,10.1%,4.0%
CCOc1ccc(N(CC(=O)NCc2ccco2)S(C)(=O)=O)cc1,-1.0%,-0.4%,56.2µM*,2.6%
Cc1cccc(NC(=O)c2cnc3sc(N4CCCC4)nn3c2=O)c1C,-8.4%,.,.,.
NC(=O)c1ccccc1N=Cc1ccccn1,25.1µM*,3.9%,18.1%,-8.9%
COc1ccc(OC(C)C(=O)N2CCOCC2)cc1 (centres undefined),-3.3%,3.0%,13.0%,-1.3%
O=C(Cn1c(=O)n(-c2ccc(Cl)cc2)c(=O)c2c3c(sc21)CCCCC3)Nc1cccc(Cl)c1,1.4%,.,.,.
C=C(C)C(=O)C1CCCCC1,.,.,-12.2%,.
C/C(=N/Nc1ncc(C(F)(F)F)cc1Cl)c1ccncc1,.,-3.4%,56.2µM*,-7.2%
COc1ccc(NS(=O)(=O)c2ccc(C)c(C(=O)O)c2)cc1,-2.7%,-2.6%,-3.8%,2.8%
Cc1ccc(C(=O)CCS(=O)(=O)c2ccc(Br)cc2)cc1,0.9%,-3.7%,2.5%,-0.4%
COc1cccc(CN(C)C(=O)c2ccc(S(=O)(=O)Nc3cccc(C)c3C)cc2)c1OC,2.8%,.,.,.
CCCOC(=O)c1ccc(O)c(OC)c1,.,-2.1%,-6.7%,-0.7%
COCCNC(=O)c1c(N)n(CCCn2ccnc2)c2nc3ccccc3nc12,15.8µM*,-2.1%,-10.5%,0.0%
